An excerpt weighted towards active compounds, which were near 1.3% of everything screened.
CCHF vOTU inh – blocks the CCHF virus ovarian tumor domain protease; CCHFV vOTU protease, Pep-AMC fluorescence; inhibition, % at 11.5 µM; actives 0.55% (n = 370,000); AID 651958; in the data active = inhibition above about 30%
Sa RN4220 lethal – S. aureus RN4220 growth inhibition; inhibition, % (test concentration not listed); AID 1259311; OD600, 16 h; actives 0.33% (n = 330,000); in the data active = inhibition above about 85%
Mtb bLac sens – beta-lactam sensitization of Mtb H37Rv; M. tuberculosis H37Rv growth with meropenem, percent inhibition; inhibition, % at 25 µM; actives 0.27% (n = 330,000); AID 434955; call rule not given here;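 also: growth measured after seven days incubation then overnight dye step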
MazF activator – MazEF (E. coli) toxin RNase activation; P0AE70; FAM/BHQ RNA-DNA oligo cleavage fluorescence, 5 h; activation, % at 20 µM; actives 0.32% (n = 350,000); in the data active = activation above about 50%
Target sequence (P0AE70 whole entry, looked up): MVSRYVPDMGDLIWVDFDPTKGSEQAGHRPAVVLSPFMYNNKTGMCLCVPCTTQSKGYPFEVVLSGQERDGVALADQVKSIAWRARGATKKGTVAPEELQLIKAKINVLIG
Sa ugtP lethal – growth inhibition of S. aureus ugtP deletion strain; S. aureus RN4220 ugtP deletion, OD600 growth, 16 h; growth inhibition, % (no concentration beside the values); actives 0.54% (n = 330,000); AID 1259309; in the data active = growth inhibition above about 68%
3CLpro inhibitor – SARS-CoV 3CLpro protease inhibition; P0C6X7; recombinant SARS-CoV 3CLpro, quenched FRET peptide cleavage; inhibition, % at 6 µM; actives 0.14% (n = 290,000); in the data active = inhibition above about 12%
Of the large screens only hits and unclear results are named; the others gave an inactive call; ! = not active in a repeat.

COc1ccc(C(=O)NNC2=C(C(=O)C(F)(F)F)CCC2)cc1	Sa ugtP lethal 96.7
CCOC(=O)c1ccc(-c2c(-c3ccc4c(c3)OCO4)noc2-c2ccsc2)cc1F	Sa ugtP lethal 95.8
O=C(NC(=S)Nc1cccnc1Cl)c1ccc(Cl)cc1	Sa ugtP lethal 88
Cc1ccc(-c2cc3c(nn2)-c2ccccc2C3=O)cc1	none
Cc1ccc(-c2nc3cccnc3s2)cc1NS(=O)(=O)c1ccc2c(c1)OCCO2	none
Cc1ccc2c(n1)sc1c(-c3ccccc3)c(C#N)c(N)nc12	MazF activator 52
COc1ccc(CNC(=O)CC(C)=NNC(=O)c2ccccc2OC)cc1	none (no result: CCHF vOTU inh, Mtb bLac sens, MazF activator, 3CLpro inhibitor)
COC(=O)C(N)Cc1ccc(O)c(O)c1 (configuration not stated)	none
N#C/C(=C\c1ccc(-c2nc3ccccc3s2)o1)C(N)=O	none
COc1ccc(-c2sc3ccccc3c2C#Cc2cncn2C)cc1	Sa ugtP lethal 97.1 (no result: 3CLpro inhibitor)
Cc1nnc(N2CCCC(C(=O)NCc3ccc(OC(C)C)cc3)C2)c2nn(-c3ccccc3)c(C)c12 (configuration not stated)	MazF activator 88.4
O=C(NNC1=C(C(=O)C(F)(F)F)CCC1)c1ccc(Cl)cc1	Sa RN4220 lethal 100.7, Sa ugtP lethal 100.0
COc1cccc2c1C(=O)C[C@]1(CCCCC1C)O2 (some centres not stated)	none (no result: CCHF vOTU inh, Mtb bLac sens, MazF activator, 3CLpro inhibitor)
CN1CCN(c2ccc(Cl)cc2NC(=O)c2nn(-c3ccccc3)c(=O)c3ccccc23)CC1	none (no result: Mtb bLac sens)
Cn1c2c(c(=O)n(C)c1=O)[C@@]1(C(=O)Nc3ccccc31)C(C#N)=C(N)O2	Sa RN4220 lethal 87.0
CC(C)(C)c1cc([N+](=O)[O-])cc(C(C)(C)C)c1O	Sa RN4220 lethal 88, Sa ugtP lethal 93
CC(CC=NNC(=O)COc1cc(Cl)ccc1Cl)c1ccccc1 (configuration not stated)	none (no result: CCHF vOTU inh, Mtb bLac sens, MazF activator, 3CLpro inhibitor)
Fc1ccc(C=NNC(=S)Nc2ccc(Cl)cc2Cl)cc1	none (no result: CCHF vOTU inh, Mtb bLac sens, MazF activator, 3CLpro inhibitor)
COc1ccc(C(C)=NNC(=O)c2sccc2-n2cccc2)cc1	none (no result: CCHF vOTU inh, Mtb bLac sens, MazF activator, 3CLpro inhibitor)
Cc1cc(C)n(N=Cc2cccc([N+](=O)[O-])c2)c(=O)c1	none (no result: CCHF vOTU inh, Mtb bLac sens, MazF activator, 3CLpro inhibitor)
CCc1ccccc1NC(=O)C1CCCN1S(=O)(=O)c1ccc(-c2ccc(=O)[nH]n2)s1 (configuration not stated)	Sa RN4220 lethal 96, Sa ugtP lethal 88
O=C(Nc1ccccc1)C1=C(c2ccccc2)S(=O)(=O)CCS1(=O)=O	Sa RN4220 lethal 90, Sa ugtP lethal 100 (no result: Mtb bLac sens)
Cn1c(SCc2ccccc2)nc(N)c(N=O)c1=O	Sa ugtP lethal 95.1 (no result: 3CLpro inhibitor)
CCOC(=O)/C(C#N)=C1\Nc2ccccc2N=C1N(CC(C)C)CC(C)C	none
CCOC(=O)C1=CN(Cc2cccc(F)c2)S(=O)(=O)N(C)C1c1ccc2ccccc2c1 (configuration not stated)	MazF activator 50.0 (no result: Mtb bLac sens, 3CLpro inhibitor)
O=C(NNC1=C(C(=O)C(F)(F)F)CCC1)c1cccc(Cl)c1	Sa RN4220 lethal 100.1, Sa ugtP lethal 99.1
COC(=O)C1N2C(=O)[C@@H](NC(=O)COc3ccccc3)[C@H]2SC1(C)C (some centres not stated)	none (no result: Sa RN4220 lethal, Sa ugtP lethal, 3CLpro inhibitor)
COc1ccc2c(c1)c1nc3ccccc3nc1n2Cc1ccc(OC(C)C)c(OC)c1	none
CNC(=O)/C(C#N)=C/c1ccc(-c2nc3ccccc3s2)o1	MazF activator 94 (no result: Sa RN4220 lethal, Sa ugtP lethal)
Cc1cccc(/C=N/NC(=O)c2cc(Br)ccc2OCc2ccccc2)n1	MazF activator 125.2 (no result: Sa RN4220 lethal, Sa ugtP lethal)
O=C(O)c1cn(-c2ccc(F)cc2)c2cc(Cl)c(F)cc2c1=O	Sa ugtP lethal 97.4
CCN(CC)C(=O)Oc1ccc2c(c1)O/C(=C\c1ccco1)C2=O	Mtb bLac sens inconclusive
COc1ccc(NS(=O)(=O)c2ccc(O)c(NC(=O)c3cc4c(C)nn(-c5ccc(F)cc5)c4s3)c2)cc1	Mtb bLac sens inconclusive, Sa ugtP lethal 83.7 (no result: CCHF vOTU inh)
O=C(NC(=S)Nc1ccccc1N1CCCC1)c1ccc([N+](=O)[O-])cc1	none
COC(=O)C1=C(c2ccc(Cl)c(C(F)(F)F)c2)CC2CCC1N2C(=O)N1CCOCC1 (configuration not stated)	none (no result: CCHF vOTU inh, Mtb bLac sens, MazF activator, 3CLpro inhibitor)
CC(C)(C)CN1C(=O)C(=O)NCC1Cc1ccc(O)cc1 (configuration not stated)	Sa RN4220 lethal 96.7!, Sa ugtP lethal 98.1! (no result: CCHF vOTU inh, Mtb bLac sens, MazF activator, 3CLpro inhibitor)
Cc1cc(C(=O)NN=Cc2ccc(-c3ccc([N+](=O)[O-])cc3Cl)o2)n[nH]1	none (no result: CCHF vOTU inh, Mtb bLac sens, MazF activator, 3CLpro inhibitor)
CCc1ccc(OC(=O)CN2C(=O)c3ccccc3C2=O)cc1	none
COc1cc(C(=O)OC(C)C(=O)NC(=O)NC2CCCCC2)ccc1OC(F)F (configuration not stated)	Sa ugtP lethal 91 (no result: 3CLpro inhibitor)
CC1(C)CC(=O)C2=C(C1)OC(N)=C(C#N)C2c1ccccc1 (configuration not stated)	none
CCCCn1c(=O)[nH]c2nc3cc(N)ccc3nc2c1=O	CCHF vOTU inh 50
Cc1ccc(C(=O)Nc2cccc(C(=O)N/N=C/c3ccc(F)cc3)c2)cc1	MazF activator 63.4 (no result: Sa RN4220 lethal, Sa ugtP lethal)
CC(=O)c1c(C)oc2c1cc(NS(=O)(=O)c1ccc(C(=O)O)cc1)c1ccccc12	MazF activator 78.6
CCN1C(=O)CSC1=NC1C2CC3CC(C2)CC1C3 (configuration not stated)	Sa ugtP lethal 91.4
CCOC(=O)c1cnc2cc(-c3ccc(C)cc3)nn2c1-c1ccccc1	none
CCOC(=O)/C(C#N)=C1/C=C(C)NC(c2ccccc2O)=N1	Sa ugtP lethal 83.2
CC(C)(C)c1ccc(C(=O)OC/C(O)=C(\C#N)c2nc3ccccc3s2)cc1	Sa ugtP lethal 85.1
Cc1[nH]n(-c2ccccc2)c(=O)c1C(C[N+](=O)[O-])c1ccc(Br)cc1 (configuration not stated)	none
Cc1c(OC2OC(CO)C(O)C(O)C2O)c(CO)c(OC2OC(CO)C(O)C(O)C2O)c2c1OC(c1ccccc1)CC2O (configuration not stated)	none (no result: CCHF vOTU inh, Mtb bLac sens, MazF activator, 3CLpro inhibitor)
Cc1ccc(S(=O)(=O)N2[C@@H](c3ccccc3)C(C(=O)O)=CC[C@H]2c2ccc3c(c2)OCO3)cc1	none (no result: Sa RN4220 lethal, Sa ugtP lethal, 3CLpro inhibitor)
O=C(NN=Cc1ccc(OCC(=O)N2CCOCC2)cc1)c1ccccc1Cl	none (no result: CCHF vOTU inh, Mtb bLac sens, MazF activator, 3CLpro inhibitor)
COc1ccc2c(c1)c1nc3ccccc3nc1n2CC(=O)OC(C)C	MazF activator 370
O=[N+]([O-])c1cnccc1Nc1ccccc1	none
CCOc1ccc2nc3cc(NCc4ccc(OC)cc4)ccc3c(N)c2c1	Sa RN4220 lethal 100.6, Sa ugtP lethal 100.0 (no result: CCHF vOTU inh)
CN1C2CCC1/C(=C/c1cccn1C)C(=O)/C2=C\c1cccn1C	MazF activator active
Clc1ccc(SCNc2ccccc2Cl)cc1	Sa ugtP lethal 88
Nc1nc(NCCOCCO)nc(N2CCCCCC2)c1[N+](=O)[O-]	Sa ugtP lethal 94.5

Bioassay records as filed in PubChem.
